From PubChem BioAssay (NCI)
Compounds without any hit were thinned out: in the full panel of roughly 83,000, 20% have a hit.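 Interpretation: 100, growth as untreated; towards 0, rising growth inhibition; 0, no net growth; 0 to -100, cell death. Compounds scoring below 10 were considered active.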 The source made the active and inactive calls.

What follows are molecules tested on NCI-H23 lung (assay: NCI-60 one-dose screen, 48 h (100 = growth as untreated, 0 = no growth, -100 = all killed)). Details: 10 µM unless noted.

Row | SMILES | growth
1 | COc1cccc(/C=C/C(=O)c2c(C)nc3ccccc3c2/C=C/c2ccc(C)cc2)c1OC | 49.7% (inactive)
2 | COC1=C(OC)C(=O)C(OC)=C(OC)C1=O | 98.6% (inactive)
3 | Cn1c(-c2c(N)n(Cc3ccc(C(F)(F)F)cc3)c3nc(C#N)c(C#N)nc23)nc2ccccc21 | 1.21% (active)
4 | COc1ccc(/C=N/C2=C(C#N)C(c3ccc(OC)cc3)c3ccc4ccccc4c3O2)cc1 (stereo not given) | 75.5% (inactive)
5 | O=[N+]([O-])c1ccc(C2CC(c3ccccc3)=Nc3ccccc3S2)cc1 (stereo not given) | 94.4% (inactive)
6 | COc1cccc(-c2nc3sccn3c2-c2ccnc(NCCNS(=O)(=O)c3cccc(F)c3)c2)c1 | 33.7% (inactive)
7 | Cc1ccc(NS(=O)(=O)c2ccc3c(c2)C2OCCC2C(c2ccc(C(=O)C(C)C)cc2)N3)cc1C (stereo not given) | 38.7% (inactive)
8 | C=C(C)[C@@H]1CC=C2c3sc(-c4ccc(C)cc4)nc3C[C@@H](C)[C@]2(C)C1 | 112% (inactive)
9 | COc1ccc(C2=Nc3c(N)ncnc3NC(c3ccc4c(c3)OCO4)C2)cc1 (stereo not given) | 69.7% (inactive)
10 | Cc1cccc(Cc2cnc(NC(=O)c3ccc4nnsc4c3)s2)c1 | 92.7% (inactive)
11 | CC(=O)n1c(-c2ccc(Cl)cc2)nc2c(c1=O)C(c1ccc(Cl)cc1)c1sc3c(Cl)cccc3c1O2 (stereo not given) | -0.859% (active)
12 | C[C@H](NC(=O)[C@@H]1CSSC[C@@H](NC(=O)c2nc3ccccc3cc2O)C(=O)NCC(=O)N1C)c1ccccc1 | 38.6% (inactive)
13 | COc1cc(/C=N/n2c(CN3CCOCC3)nc3ccccc3c2=O)cc(OC)c1OC | 98.9% (inactive)
14 | COc1ccc2c(c1)O/C(=C\c1cccc(OCC(=O)Nc3nc(C)c(C)s3)c1)C2=O | 19.4% (inactive)
15 | O=c1c2c3c(sc2n2c(-c4cc(-c5ccccc5)nn4-c4ccccc4)nnc2n1Cc1ccccc1)CCCC3 | 105% (inactive)
16 | Cc1ccc(Cl)cc1NC(=O)c1cc2ccccc2cc1O | -30.4% (active)
17 | COc1ccc2[nH]c(O)c(/C=c3/cc4c(c(-c5ccc(F)c(OC)c5)n3)=Nc3ccccc3-4)c2c1 | 61.1% (inactive)
18 | Clc1cccc(Cl)c1C(Nc1nc2ccccc2s1)Nc1nc2ccccc2s1 | 101% (inactive)
19 | COC(=O)[C@H](CSC)N(C)C(=O)[C@@H]1CSSC[C@@H](NC(=O)c2nc3ccccc3cc2O)C(=O)NCC(=O)N1C | 84.9% (inactive)
20 | N[C@@H](CCCCNCC(=O)O)C(=O)O | 95.1% (inactive)
21 | CC/C=C1/C(=O)C=C[C@@H]1C/C=C\CCCC(=O)O | 85.5% (inactive)
22 | CC(C)=C[C@@H]1c2c(c3ccccc3n(C)c2=O)O[C@H]2c3c(c4ccccc4n(C)c3=O)OC(C)(C)[C@@H]12 | 99.6% (inactive)
23 | N=C1CCC(=N)c2c1c(O)c1ccccc1c2O | 82.3% (inactive)
24 | C(=N\Nc1ncc(-c2cc3cc4c(cc3o2)OCO4)s1)/c1ccco1 | 20.9% (inactive)
25 | Cc1ccc2[nH]c(=O)c3c(c2c1)OC(N)=C(C#N)C31c2cc(Br)ccc2-c2ccc(Br)cc21 | 59.1% (inactive)
